Hits are enriched below; roughly 2.4% of the tested compounds scored in any of these assays.
D2 ag-1 – activates the human D2 dopamine receptor | P14416 | HEK293 T-REx D2 cells, calcium flux agonist mode | activation, % at 2 µM | 0.53% of 340,000 active | AID 485358;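 active means activation over 3 SD above normal in the single-dose calcium agonist read, cut at about 30% in these data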; further: 0% is about no effect
Target sequence (P14416 whole entry, looked up): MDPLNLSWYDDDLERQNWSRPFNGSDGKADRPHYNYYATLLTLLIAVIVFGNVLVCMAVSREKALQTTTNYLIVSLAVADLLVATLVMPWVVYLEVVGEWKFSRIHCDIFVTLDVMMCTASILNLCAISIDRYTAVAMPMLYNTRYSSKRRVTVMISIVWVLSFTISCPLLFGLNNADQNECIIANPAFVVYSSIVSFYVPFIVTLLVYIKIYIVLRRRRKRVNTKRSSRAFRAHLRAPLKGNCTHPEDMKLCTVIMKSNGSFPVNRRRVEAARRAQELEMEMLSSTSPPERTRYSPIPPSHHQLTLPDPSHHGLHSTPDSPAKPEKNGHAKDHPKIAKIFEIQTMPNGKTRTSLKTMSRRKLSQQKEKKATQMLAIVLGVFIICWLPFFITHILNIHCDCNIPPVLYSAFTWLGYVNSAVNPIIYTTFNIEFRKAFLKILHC
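Calcium-flux readout, 1 cycle/sec over 180 s following compound pin transfer, in inducible HEK293 Trex D2 cells (force-coupled); dopamine controls included. Positive calcium responses during this window marked compounds as potential agonists.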
D2 PAM-1 – positive allosteric modulators of human D2 dopamine receptor; P14416; 0.23% of 360,000 active; DiscoveRx D2 beta-arrestin cells, luminescence, 90 min; 100% = 57 uM dopamine signal; potentiation, % (test concentration not listed); AID 624464; in the data active means potentiation above about 50%; inconclusive means mostly about 30% to 49%
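D2 cells co-treated with compound plus 50 nM dopamine (EC20) for 90 min at 37 deg C to detect potentiation. Beta-arrestin recruitment was read as enzyme-fragment luminescence after 1 h at ambient temperature. Full response was set by 57 uM dopamine.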
D2 antag – D2 dopamine receptor (human) antagonism; 2% of 340,000 active; HEK293 TREx D2 cells, calcium flux, dopamine EC80; inhibition, % at 10 µM; in the data active means inhibition above about 30%; inactive means below that, where a call was filed; further: 0% is about no effect
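Calcium flux kinetic readout in an inducible HEK293 TREx D2 line plated overnight at 30 C. After 180 s compound exposure, an EC80 dopamine challenge follows with another 180 s kinetic read to detect antagonism.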
D2 ag-2 – human D2 receptor agonism in beta-arrestin assay. P14416. DiscoveRx PathHunter D2 beta-arrestin, luminescence, 90 min; 100% = 57 uM dopamine signal. 0.084% of 360,000 active. activation, % (concentration not given with the values); in the data active means activation above about 40%; inconclusive means between about 15% and that limit
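DiscoveRx PathHunter D2 beta-arrestin cells (2,100/well) attached overnight, then compound-stimulated 90 min at 37 C in HBSS/10 mM HEPES/0.1% Tween-20 buffer; beta-galactosidase complementation read by luminescence after 1 h at ambient temperature. Dopamine 57 uM final (EC100) as control.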
D2 PAM-2 – positively modulates the human D2 dopamine receptor allosterically; P14416; HEK293 T-REx D2, calcium flux, EC20 dopamine potentiation; potentiation, % at 10 µM; 0.34% of 340,000 active;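 active means potentiation over 3 SD above the plate norm, cut at about 30% in these data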; further: 0% is about no effect
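Primary screen. Calcium kinetics in induced HEK293 T-REx D2 cells: compound pre-addition 180 s, EC20 dopamine, 180 s more.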
B2AR arrestin – agonists driving beta-arrestin recruitment to human beta2-adrenergic receptor. P07550. beta-arrestin recruitment to beta2AR, cell-based reporter. Potency, µM (titrated, usually from 46.1 µM), without a hit: at the highest dose activation, hits mostly activators. 0.02% of 330,000 active. AID 492947; active means well fitted activation curve with a large enough effect; inconclusive means small, poorly fitted or top-dose-only effect;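 further: potency means the concentration at half of the fitted maximal effect; 0% = DMSO controls and full agonism = EC100 isoproterenol or metaproterenol; nearly all actives have a fitted effect of over 65% in size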
An asterisk follows results filed as active; ? = inconclusive; / = not tested or not shown.

SMILES | D2 ag-1 | D2 PAM-1 | D2 antag | D2 ag-2 | D2 PAM-2 | B2AR arrestin
O=C(NCCCN1CCCC1=O)c1ccc(NS(=O)(=O)c2ccccc2)cc1 | 1 | -7 | -4 | -2 | 9 | 0%
O=c1[nH]c(Nc2ccc3c(c2)OCCO3)nnc1Cc1ccc(Cl)cc1 | 0 | -4 | 33* | -1 | 2 | 0%
CSc1ccc(S(=O)(=O)NCc2ccccc2Cl)cc1 | 0 | -8 | -5 | -1 | -5 | 0%
CCC(OC(=O)c1ccco1)C(=O)NCc1ccc(C)cc1 (centres undefined) | 1 | 2 | 66* | -2 | -25 | 0%
COc1cc(OC)cc(C(=O)NCC(=O)Nc2ccc(OC)c(Cl)c2)c1 | -1 | -17 | 37* | 3 | -20 | -1%
CC1=CC(C)(C)C(C(=O)O)C(C(=O)O)C1 (centres undefined) | 0 | -4 | 4 | -2 | 0 | 0%
Cc1ncoc1C(=O)N1CCCC(C(=O)c2ccc(-c3ccccc3)cc2)C1 (centres undefined) | -1 | -7 | 52* | 0 | -6 | 0%
CCN(CC)CCCNC(=O)CNC(=S)N(CCCN1CCOCC1)Cc1cccs1 | 2 | 0 | -14 | 0 | -6 | -1%
CCc1nc(OCCN(C)C)c2oc3ccccc3c2n1 | 0 | -5 | 7 | -2 | 18 | 0%
C=CCC(=O)N(CC)CC1CCCN(CCc2cccc(F)c2)C1 (centres undefined) | 0 | -1 | 49* | -2 | -17 | 0%
CC(C)Cn1nc(C(=O)NCc2ccccc2CN2CCCC2)c2ccccc2c1=O | 0 | -32 | 45* | -1 | -30 | 1%
CCc1ccc2oc(-c3ccc(NC(=O)c4ccc(OC)c(Br)c4)cc3)nc2c1 | / | / | / | / | -7 | /
COc1ccc(CCN(C)c2ccc(C(N)=O)cc2[N+](=O)[O-])cc1OC | 1 | 1 | 6 | -1 | 22 | 0%
Cc1cc(C)cc(NC(=O)c2cccc(NC3=NC4CS(=O)(=O)CC4S3)c2)c1 (centres undefined) | 0 | -7 | 34* | -10 | 4 | 0%
Cc1ccccc1C(=O)NC1CC2CCC(C1)N2Cc1ccccc1 (centres undefined) | 0 | -1 | 72* | -5 | -24 | 0%
COc1ccc(-c2nnc(SCC(=O)Nc3cc(C)on3)o2)cc1 | 2 | -2 | 36* | -6 | 15 | ?
C=CCNCCOc1c(C)cc(C)cc1Cl | 0 | -29 | 32* | -1 | -22 | 0%
Cc1ccc(C)c(N2CCN(S(=O)(=O)c3cccc4cccnc34)CC2)c1 | -1 | -9 | 7 | 3 | -1 | 0%
CC(CNC(=O)c1cc(COc2ccc3ncccc3c2)on1)c1ccccc1 (centres undefined) | -1 | 20 | 2 | 2 | 2 | 0%
COc1cc2nc(CN3CCN(S(=O)(=O)c4ccc(C)c(C)c4)CC3)[nH]c(=O)c2cc1OC | 0 | -3 | -10 | 5 | 32* | 0%
CCSc1nnc(NC(=O)c2cnccn2)s1 | 0 | -1 | 12 | 0 | -2 | -3%
Cc1nnc2n1N=C(c1ccc(OC(F)F)cc1)C(C)S2 (centres undefined) | 1 | -5 | 56* | -2 | 3 | 0%
Cc1ccc(S(=O)c2ccc(NC(=O)C3CC3)cc2C#N)cc1 (centres undefined) | / | -2 | / | -1 | / | 0%
CN(CCC#N)C(=O)Cn1nc(Cc2ccncc2)c2ccccc2c1=O | -2 | -6 | 35* | -3 | 12 | 0%
Cc1nc2cc(NC(=O)Nc3nccs3)ccc2n1C | 0 | -20 | 9 | 0 | 2 | 0%
SMILES | D2 ag-1 | D2 PAM-1 | D2 antag | D2 ag-2 | D2 PAM-2 | B2AR arrestin
CC(=O)c1cccc(OCC(O)CN2CCN(S(=O)(=O)c3c(F)cccc3F)CC2)c1 (centres undefined) | 1 | -7 | -7 | -4 | 4 | 0%
Cc1cccc([N+](=O)[O-])c1NC(=O)COC(=O)C1CC2CCCC(C1)C2=O (centres undefined) | 0 | -64 | 7 | -5 | -3 | 0%
CCOc1ccc(-n2cc(C(=O)NCCOC)c3cc(OC)c(OC)cc3c2=O)cc1 | 0 | 2 | -1 | -1 | 4 | 0%
O=C(NCC1CCCO1)C1CCN(CC2CCCCC2)CC1 (centres undefined) | 1 | -28 | -6 | -2 | -1 | 0%
CC(O)CNCCOc1ccccc1OCc1ccccc1 (centres undefined) | -3 | -9 | 45* | -9 | -34 | 0%
CCc1ccc(-c2nc(CS(=O)CC(=O)NCCCN3CCC(C)CC3)c(C)o2)cc1 (centres undefined) | 0 | -24 | 30* | -7 | -9 | 0%
Cc1cc(=O)oc2cc(OCC(O)CN3CCN(c4ccc(F)cc4)CC3)ccc12 (centres undefined) | 73* | -7 | 76* | ? | -19 | 0%
Cc1ccc(CNC(=O)Nc2ccc3c(c2)N(C)C(=O)CS3)cc1 | -1 | -6 | -5 | -4 | -8 | 0%
Cc1ccc(-n2nc3c(=O)n(CCCC(=O)N4CCC(C(N)=O)CC4)nc(C)c3c2C)cc1 | 0 | 3 | 10 | 14 | -6 | 0%
O=C(Nc1ncc([N+](=O)[O-])s1)C1CC(=O)N(c2ccc(F)cc2)C1 (centres undefined) | 0 | -7 | 21 | -5 | 2 | 0%
O=C(CSc1nc2ccc(Cl)cc2[nH]1)NCCc1ccccc1 | 0 | -13 | 39* | -1 | 7 | 0%
COc1ccc(NC(=O)CN2CCc3ccccc3C2)cc1 | / | -52 | / | 4 | / | /
COc1cc(CNC(=O)c2cc(-c3ccccc3)n[nH]2)cc(OC)c1OC | 0 | / | / | / | 8 | /
Cc1cc2cc(NC(=O)c3ccco3)ccc2[nH]1 | 0 | -8 | -10 | -3 | 10 | 0%
O=C(Nc1ccccc1C(=O)O)c1cccc(NC(=O)c2ccccc2Cl)c1 | 1 | 64* | 17 | 6 | 0 | 0%
CC1CCN(CCCCOc2ccc(Cl)cc2)CC1 | 0 | -21 | -15 | 1 | -47 | 0%
CCc1ccc(C(C)NC(=S)NC2CCCCC2)cc1 (centres undefined) | 1 | -13 | 48* | -5 | 11 | 0%
CCOC(=O)N1CCC(NCCNC(=O)c2ccc(F)c(F)c2)CC1 | 20 | -23 | 59* | 2 | -16 | -3%
COc1ccccc1N=Cc1nc(-c2ccccc2)oc1OC(C)=O | 0 | 5 | 50* | -1 | -9 | 1%
O=C(c1ccc(NC2=NC3CS(=O)(=O)CC3S2)cc1)N(CCO)Cc1ccccc1 (centres undefined) | 1 | -11 | -7 | -12 | 13 | -1%
COc1ccc(SCCN2CC[C@@H](C)CCC2=O)cc1 | 1 | -3 | 1 | -1 | 6 | 0%
COc1cccc(-c2noc(C3CCCN(C(=O)c4ccccc4OC)C3)n2)c1 (centres undefined) | -1 | ? | -1 | 9 | -1 | 1%
Cc1cccc(NC(=O)CNC(=O)c2cn(Cc3ccccc3)nc2-c2cccnc2)c1C | -3 | -1 | -17 | -3 | -2 | 0%
COc1ccc(NC(=O)c2ccccc2N(Cc2ccccc2)S(C)(=O)=O)cc1OC | 0 | -2 | -5 | 2 | 37* | 0%
